This note sets out measurements from the supplement of paper PMC6288085.

Molecules are shown by their SMILES. Counter-ions that a name gives are not always drawn. ± gives the uncertainty stated by the source.

This experiment relates to Caenorhabditis elegans N2. As to the kind of experiment: food intake (mean delta OD600 / animal over 72 h) with 50 uM loxapine co-treatment (OD600 units per animal); higher = more food eaten (less suppression of loxapine-induced hyperphagia). Conditions: first compound 33 µM, loxapine concentration 50 µM. The method, then:
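C. elegans N2 adults (FUDR-sterilised, day 1) in 96-well plates fed gamma-irradiated bacteria. Each library drug (MedChemExpress FDA-approved library) at 33 uM was combined with loxapine at 50 uM. Food intake was measured as bacterial clearance: the change in OD600 from day 1 to 72 h, normalised per animal (mean over 14-21 wells of about 10-12 worms). Drugs flagged for bacterial lysis or sickness were excluded by the authors.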
In the case of `C[C@@H]1CCN(C(=O)CC#N)C[C@@H]1N(C)c1ncnc2[nH]ccc12` [tofacitinib (citrate)] + CN1CCN(C2=Nc3ccccc3Oc3ccc(Cl)cc32)CC1 [loxapine], the food intake is 0.0227 ± 0.0047.

`CCc1c2c(nc3ccc(OC(=O)N4CCC(N5CCCCC5)CC4)cc13)-c1cc3c(c(=O)n1C2)COC(=O)[C@]3(O)CC` [Irinotecan] + CN1CCN(C2=Nc3ccccc3Oc3ccc(Cl)cc32)CC1 [loxapine]: the food intake was determined as 0.022 ± 0.003.

As to `CN(CCOc1ccc(CC2SC(=O)NC2=O)cc1)c1ccccn1` (stereo not given) [rosiglitazone (maleate)] + CN1CCN(C2=Nc3ccccc3Oc3ccc(Cl)cc32)CC1 [loxapine], the food intake was found to be 0.0207 ± 0.002.

`COC(=O)/C=C/C(=O)OC` [dimethyl fumarate] + CN1CCN(C2=Nc3ccccc3Oc3ccc(Cl)cc32)CC1 [loxapine]: the food intake worked out at 0.0218 ± 0.0043.

With `CCc1nc(N)nc(N)c1-c1ccc(Cl)cc1` [pyrimethamine] + CN1CCN(C2=Nc3ccccc3Oc3ccc(Cl)cc32)CC1 [loxapine], the food intake came to 0.0221 ± 0.003.

With `N=C(N)NC(=N)NCCc1ccccc1` [Phenformin (hydrochloride)] + CN1CCN(C2=Nc3ccccc3Oc3ccc(Cl)cc32)CC1 [loxapine], the food intake is 0.0236 ± 0.0019.

With `CC[C@H]1OC(=O)C[C@@H](O)[C@H](C)[C@@H](O[C@@H]2O[C@H](C)[C@@H](O[C@H]3C[C@@](C)(O)[C@@H](O)[C@H](C)O3)[C@H](N(C)C)[C@H]2O)[C@@H](CC=O)C[C@@H](C)C(=O)/C=C/C(C)=C/[C@@H]1CO[C@@H]1O[C@H](C)[C@@H](O)[C@@H](OC)[C@H]1OC` [Tylosin (tartrate)] + CN1CCN(C2=Nc3ccccc3Oc3ccc(Cl)cc32)CC1 [loxapine], the food intake was 0.021 ± 0.0039.

As to `CC(C)(C)C(=O)OCOP(=O)(COCCn1cnc2c(N)ncnc21)OCOC(=O)C(C)(C)C` [Adefovir dipivoxil] + CN1CCN(C2=Nc3ccccc3Oc3ccc(Cl)cc32)CC1 [loxapine], the food intake is 0.0231 ± 0.0029.

As for `NS(=O)(=O)c1ccc(C(=O)O)cc1` [carzenide] + CN1CCN(C2=Nc3ccccc3Oc3ccc(Cl)cc32)CC1 [loxapine], the food intake was found to be 0.0251 ± 0.0067.

As to `CC1CNc2c(cccc2S(=O)(=O)N[C@@H](CCCNC(=N)N)C(=O)N2CC[C@@H](C)C[C@@H]2C(=O)O)C1` (stereo not given in full) [argatroban (monohydrate)] + CN1CCN(C2=Nc3ccccc3Oc3ccc(Cl)cc32)CC1 [loxapine], the food intake was 0.0229 ± 0.002.

For the compound `O=c1[nH]c(=O)n([C@H]2C[C@H](O)[C@@H](CO)O2)cc1C(F)(F)F` [trifluorothymidine] + CN1CCN(C2=Nc3ccccc3Oc3ccc(Cl)cc32)CC1 [loxapine], the food intake was 0.0216 ± 0.0028.

Turning to `CN1CCCC(n2nc(Cc3ccc(Cl)cc3)c3ccccc3c2=O)CC1` (stereo not given) [azelastine (hydrochloride)] + CN1CCN(C2=Nc3ccccc3Oc3ccc(Cl)cc32)CC1 [loxapine], the food intake was determined as 0.0226 ± 0.0035.

For the compound `Cc1nc(C(=O)NCC(=O)O)c(O)c2ccc(Oc3ccccc3)cc12` + CN1CCN(C2=Nc3ccccc3Oc3ccc(Cl)cc32)CC1 [loxapine], the food intake came out at 0.0228 ± 0.0037.

As for `c1ccc(C2CN3CCSC3=N2)cc1` (stereo not given) [tetramisole (hydrochloride)] + CN1CCN(C2=Nc3ccccc3Oc3ccc(Cl)cc32)CC1 [loxapine], the food intake worked out at 0.0209 ± 0.0029.

For `Nc1nc(/C(=C/CC(=O)O)C(=O)N[C@@H]2C(=O)N3C(C(=O)O)=CCS[C@H]23)cs1` [ceftibuten (dihydrate)] + CN1CCN(C2=Nc3ccccc3Oc3ccc(Cl)cc32)CC1 [loxapine], the food intake turned out to be 0.0192 ± 0.0055.

Consider `Cc1cc(C)cc(OCC2CNC(=O)O2)c1` (stereo not given) [metaxalone] + CN1CCN(C2=Nc3ccccc3Oc3ccc(Cl)cc32)CC1 [loxapine], for which the food intake is 0.0236 ± 0.003.

Consider `CN1C(C(=O)Nc2ccccn2)=C(O)c2ccccc2S1(=O)=O` [piroxicam] + CN1CCN(C2=Nc3ccccc3Oc3ccc(Cl)cc32)CC1 [loxapine], for which the food intake is 0.0225 ± 0.0032.

As for `CC(=O)NCCCS(=O)(=O)O` [Acamprosate (calcium)] + CN1CCN(C2=Nc3ccccc3Oc3ccc(Cl)cc32)CC1 [loxapine], the food intake was found to be 0.023 ± 0.0036.

For the compound `O=P(O)(O)C(O)(Cn1ccnc1)P(=O)(O)O` [Zoledronic acid (monohydrate)] + CN1CCN(C2=Nc3ccccc3Oc3ccc(Cl)cc32)CC1 [loxapine], the food intake worked out at 0.0237 ± 0.003.

For the compound `Nc1nnc(-c2cccc(Cl)c2Cl)c(N)n1` [lamotrigine] + CN1CCN(C2=Nc3ccccc3Oc3ccc(Cl)cc32)CC1 [loxapine], the food intake amounted to 0.0237 ± 0.008.
